# Test results from PubChem BioAssay AID2360 (The Scripps Research Institute Molecular Screening Center, 2010).
# Among all 1,900 compounds or so, about 85 (4%) were called active. These entries were drawn from the full list. A number with no mark means an inactive call.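 The calls were made as follows: active = mean PP5 inhibition over triplicate wells above about 9.5% taken from the earlier PP1 screen (limit read from the data); inactive = the rest.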
# Biological target: Serine/threonine-protein phosphatase 5 (Homo sapiens) (UniProt P53041)
# Assay: human PP5 catalytic subunit inhibitors – biochemical, fluorescence, triplicate, counter-screen for PP1 inhibitor project, confirmation (AID 2360)
# Details: purified PP5c, OMFP fluorescence; at 6.7 µM; active compounds read high
# Sequence of Serine/threonine-protein phosphatase 5 (Homo sapiens) (P53041 whole entry, looked up): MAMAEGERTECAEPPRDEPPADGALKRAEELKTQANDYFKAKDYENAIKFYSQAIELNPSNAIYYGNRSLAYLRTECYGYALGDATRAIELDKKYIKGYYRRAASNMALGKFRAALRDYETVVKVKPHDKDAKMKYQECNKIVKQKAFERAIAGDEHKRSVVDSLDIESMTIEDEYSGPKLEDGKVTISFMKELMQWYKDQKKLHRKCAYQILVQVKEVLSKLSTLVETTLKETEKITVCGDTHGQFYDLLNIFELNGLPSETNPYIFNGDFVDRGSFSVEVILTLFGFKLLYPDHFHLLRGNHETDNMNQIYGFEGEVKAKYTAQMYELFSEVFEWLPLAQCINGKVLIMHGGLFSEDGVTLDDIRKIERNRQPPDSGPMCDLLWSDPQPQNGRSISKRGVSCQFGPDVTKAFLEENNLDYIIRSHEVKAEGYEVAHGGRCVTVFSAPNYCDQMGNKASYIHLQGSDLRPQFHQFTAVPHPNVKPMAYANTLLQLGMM
row,SMILES,inhibition
1,Cc1ccc2cc(CCNC(=O)c3c(-c4ccccc4Cl)noc3C)c(=O)[nH]c2c1,-2.45%
2,COc1ccccc1NC(=O)CSc1nc2sc3c(c2c(=O)n1-c1ccccc1)CCN(C)C3,-2.95%
3,C#CCOCCOCCOCCNc1nc(N2CCN(C(=O)CCCCCCCCCCNC(=O)[C@H]([C@@H](C)CC)n3cc(CCCCN=C(N)N)nn3)CC2)nc(N2CCN(C(=O)CCCCCCCCCCNC(=O)[C@H](CO)n3cc(CCCSC)nn3)CC2)n1,4.44%
4,CC(=O)c1ccc(N2CCN(S(=O)(=O)c3ccc4c(c3)CC(=O)N4C)CC2)cc1,2.4%
5,Cc1cccc(OCC(O)Cn2c(=N)n(CCN3CCOCC3)c3ccccc32)c1 (configuration not stated),0.64%
6,Cc1ccc(Nc2nc(CSc3nnnn3-c3ccccc3)cc(=O)[nH]2)cc1,-0.66%
7,O=C1c2cccc(OCC(=O)N3N=C(c4cccs4)CC3c3ccc(F)cc3)c2CCN1Cc1ccccc1 (configuration not stated),-2.07%
8,Cc1ccc(S(=O)(=O)N2[C@@H](c3cccc(Cl)c3)C(C(=O)O)=CC[C@H]2c2ccc(Cl)c(Cl)c2)cc1,2.51%
9,Cc1cc(Nc2ccccc2)n(C(=O)c2ccc(N)cc2)n1,3.89%
10,Cc1ccc(-n2nc3ccc(NC(=O)/C=C/c4ccco4)cc3n2)cc1C,-6.55%
11,O=C(Nc1nc(-c2ccco2)c(-c2ccco2)s1)c1ccco1,0.46%
12,Cc1ccccc1S(=O)(=O)N1[C@@H](c2cccc(Cl)c2)C(C(=O)O)=CC[C@H]1c1ccc(Cl)cc1,1.77%
13,C/C(=N\c1nc2ccccc2n1C)c1cc(Cl)ccc1O,-5.58%
14,C=CCN(CC=C)S(=O)(=O)c1ccc(C(=O)Nc2nc3c(s2)CCc2ccccc2-3)cc1,-1.58%
15,COCCCNC(=O)C1CC(=O)N(c2ccc(C)cc2)C1 (configuration not stated),-1.02%
16,CCCCn1c(SCc2ncc(-c3ccccc3)o2)nc2cc(S(N)(=O)=O)ccc21,-3.7%
17,CCOc1ccc(/C=C/C(=O)OCC(=O)c2ccccc2OC)cc1OC,-0.62%
18,CS(=O)(=O)c1ccc2c(c1)SC1=NC(=O)/C(=C/c3ccco3)C(=N)N12,-6.01%
19,Clc1ccc2c(c1)C1=C(C(c3ccncc3)O2)C(c2ccc(Br)cc2)n2ncnc2N1 (configuration not stated),2.48%
20,Cc1ccc2nc(N3C(=O)C(O)=C(C(=O)c4ccco4)C3c3cccc(O)c3)sc2c1 (configuration not stated),-0.83%
21,CN(C(=O)COC(=O)c1cc(-c2ccco2)nc2ccccc12)C1CCS(=O)(=O)C1 (configuration not stated),-3.35%
22,Oc1c(C(c2ccccn2)N2CCOCC2)ccc2cccnc12 (configuration not stated),-0.03%
23,O=[N+]([O-])/C=C/c1ccc2c(ccn2Cc2ccccc2)c1,-1.11%

row,SMILES,inhibition
1,COC(=O)Cc1cc(=O)n(-c2nc3ccccc3s2)[nH]1,0.87%
2,Oc1c(CN2CCN(c3ccc(F)cc3)CC2)cc(Cl)c2cccnc12,2.27%
3,CN(C(=O)CN(CCO)CC(=O)N(C)C(C)(C)Cc1ccccc1)C(C)(C)Cc1ccccc1,-8.53%
4,NC(N)=N/N=C/c1ccc(OCc2ccc(Cl)cc2Cl)cc1,-2.25%
5,O=C(N=C1SC2CS(=O)(=O)CC2N1c1cc(Cl)ccc1Cl)C1CC1 (configuration not stated),-3.78%
6,CCCCCCCCCCOC(=O)Cn1c(COc2ccc(C)cc2)[n+](C)c2ccccc21,1.37%
7,O=C(/C=C/c1ccc(F)cc1)NC(=S)NNC(=O)c1cccnc1,-1.96%
8,C=CCn1c(=NC(=O)c2ccc(S(=O)(=O)N3CCCC3)cc2)sc2cc(NC(C)=O)ccc21,-0.04%
9,O=C(CSc1nnc(C2CC2)n1Cc1ccccc1)Nc1cccnc1Cl,-2.71%
10,O=C1C2N=NN(CC(=O)N3N=C(c4cccc5ccccc45)CC3c3ccccc3)C2C(=O)N1c1ccccc1 (configuration not stated),-0.31%
11,COc1cccc(/C=N/NC(=O)c2[nH]nc3c2CCc2ccccc2-3)c1O,-2.54%
12,C/C(CC(O)(/C=N/O)c1ccccc1)=N\O (configuration not stated),-4.09%
13,COc1ccccc1/C=N\Nc1cc(C)nc(-n2nc(C)cc2C)n1,-0.35%
14,CCCOc1ccc(C2C(C(=O)c3ccc(C)o3)=C(O)C(=O)N2CCCn2ccnc2)cc1 (configuration not stated),2.29%
15,COc1cnc(-c2ccccn2)nc1Oc1ccc(C(C)(C)C)cc1,1.77%
16,Cc1ccc(-c2cc(C(=O)N/N=C/C=C/c3ccco3)c3ccccc3n2)cc1C,2.19%
17,c1ccc(-c2nccc(-c3ccc(-n4cnc5ccccc54)cc3)n2)nc1,3.84%
18,Cc1cc(N/N=C\c2ccc(Br)cc2)nc(-n2nc(C)cc2C)n1,-2.43%
19,O=C(COC(=O)c1ccc(Oc2ccccc2)cc1)Nc1nnc(-c2ccccc2)o1,-5.1%
20,CCCc1ccc(OCC(=O)NNC(=S)NC(=O)c2ccco2)cc1,-5.19%
21,O=C1C(=O)N(CC2COc3ccccc3O2)c2ccccc21 (configuration not stated),-2.89%
22,O=C(Nc1ccc(S(=O)(=O)Nc2nccs2)cc1)c1cc(-c2ccncc2)nc2ccccc12,0.33%
23,C#CCOCCOCCOCCNc1nc(N2CCN(C(=O)CCCCCCCCCCNC(=O)[C@H](CCCCN)n3cc(C)nn3)CC2)nc(N2CCN(C(=O)CCCCCCCCCCNC(=O)[C@H](CO)n3cc(CCCSC)nn3)CC2)n1,-2.42%

row,SMILES,inhibition
1,CC(C)(C)Nc1nc(-c2ccccn2)nc2ccccc12,-4.55%
2,Cc1ccc(NS(=O)(=O)c2ccc(N/N=C/c3ccccc3OCC(=O)O)c([N+](=O)[O-])c2)c(C)c1,3.83%
3,COc1ccc(NC(=O)C2C3CCC(O3)C2C(=O)O)cc1OC (configuration not stated),39.5% (active)
4,OCCCN1c2ccccc2Nc2nnc(-c3ccccc3)cc21,4.57%
5,Cc1cc(N2C(=O)C(O)=C(C(=O)c3ccc(C)o3)C2c2ccc(OCc3ccccc3)cc2)no1 (configuration not stated),-0.28%
6,Oc1c(Cl)cc(Cl)c(Cl)c1Cc1c(O)c(Cl)cc(Cl)c1Cl,-0.37%
7,OCCNc1nc(Nc2ccc(Cl)c(Cl)c2)nc2ccccc12,6.65%
8,Cc1ccc(C)c(Cn2nnc3c(=O)[nH]c(C(=O)Nc4ccc(F)cc4)nc32)c1,-0.92%
9,CC(C)OC(=O)c1cc(NC(=O)C2C3CCC(O3)C2C(=O)O)cc(C(=O)OC(C)C)c1 (configuration not stated),9.52%
10,Cc1ccc(Cn2nnc3c(=O)[nH]c(C4CCN(S(=O)(=O)/C=C/c5ccccc5)CC4)nc32)cc1,2.46%
11,COc1ccc(C2C(C(C)=O)=C(O)C(=O)N2CCc2c[nH]c3ccccc23)cc1 (configuration not stated),1.2%
12,Cc1ccc(-c2cc(C(=O)Nc3nn[nH]n3)c3ccccc3n2)c(C)c1,-5.88%
13,CSc1ccc(/C=N\NC(=O)COc2ccc(Cl)cc2Br)cc1,-2.43%
14,Oc1ccc(C2Nc3cccc4cccc(c34)N2)cc1,8.12%
15,COc1cc(C2C(C(=O)c3ccc(C)o3)=C(O)C(=O)N2CCc2ccccc2)ccc1O (configuration not stated),1.74%
16,Cc1nc(/N=C(\N)NC(=O)NC2CCCCC2)nc2ccccc12,-1.97%
17,O=C(N/N=C/c1cc([N+](=O)[O-])ccc1O)/C(=C\c1cccs1)NC(=O)c1ccccc1,-3.51%
18,O=C(Nc1nnc(-c2ccccc2)o1)c1cc(-c2cccs2)nc2ccccc12,-6.61%
19,Cc1cc(-c2csc(N)n2)c(C)n1-c1ccccc1,-5.26%
20,CCOc1ccc(NC(=O)c2ccc(NC(=O)COC(=O)c3ccc(NC(=O)CC#N)cc3)cc2)cc1,-3.12%
21,CCCCCCCCCCOC(=O)Cn1c(COc2cccc(OC)c2)[n+](C)c2ccccc21,3.6%
